# Columns and labels:
# [1] = molecular target: Rho-associated protein kinase 2 (Homo sapiens) (UniProt O75116); settings: at 1 µM
# [2] = molecular target: Rho-associated protein kinase 2 (Homo sapiens) (UniProt O75116); settings: at 10 µM
# [3] = molecular target: Proto-oncogene tyrosine-protein kinase receptor Ret (Homo sapiens) (UniProt P07949); settings: at 1 µM
# [4] = molecular target: Proto-oncogene tyrosine-protein kinase receptor Ret (Homo sapiens) (UniProt P07949); settings: at 10 µM
# [5] = molecular target: Macrophage-stimulating protein receptor (Homo sapiens) (UniProt Q04912); settings: at 1 µM
# [6] = molecular target: Macrophage-stimulating protein receptor (Homo sapiens) (UniProt Q04912); settings: at 10 µM
# [7] = molecular target: Proto-oncogene tyrosine-protein kinase ROS (Homo sapiens) (UniProt P08922); settings: at 1 µM
# [8] = molecular target: Proto-oncogene tyrosine-protein kinase ROS (Homo sapiens) (UniProt P08922); settings: at 10 µM
# [9] = molecular target: T1, Tyrosine-protein kinase receptor TYRO3 (Homo sapiens) (UniProt Q06418); settings: at 1 µM
# T1 sequence (whole entry): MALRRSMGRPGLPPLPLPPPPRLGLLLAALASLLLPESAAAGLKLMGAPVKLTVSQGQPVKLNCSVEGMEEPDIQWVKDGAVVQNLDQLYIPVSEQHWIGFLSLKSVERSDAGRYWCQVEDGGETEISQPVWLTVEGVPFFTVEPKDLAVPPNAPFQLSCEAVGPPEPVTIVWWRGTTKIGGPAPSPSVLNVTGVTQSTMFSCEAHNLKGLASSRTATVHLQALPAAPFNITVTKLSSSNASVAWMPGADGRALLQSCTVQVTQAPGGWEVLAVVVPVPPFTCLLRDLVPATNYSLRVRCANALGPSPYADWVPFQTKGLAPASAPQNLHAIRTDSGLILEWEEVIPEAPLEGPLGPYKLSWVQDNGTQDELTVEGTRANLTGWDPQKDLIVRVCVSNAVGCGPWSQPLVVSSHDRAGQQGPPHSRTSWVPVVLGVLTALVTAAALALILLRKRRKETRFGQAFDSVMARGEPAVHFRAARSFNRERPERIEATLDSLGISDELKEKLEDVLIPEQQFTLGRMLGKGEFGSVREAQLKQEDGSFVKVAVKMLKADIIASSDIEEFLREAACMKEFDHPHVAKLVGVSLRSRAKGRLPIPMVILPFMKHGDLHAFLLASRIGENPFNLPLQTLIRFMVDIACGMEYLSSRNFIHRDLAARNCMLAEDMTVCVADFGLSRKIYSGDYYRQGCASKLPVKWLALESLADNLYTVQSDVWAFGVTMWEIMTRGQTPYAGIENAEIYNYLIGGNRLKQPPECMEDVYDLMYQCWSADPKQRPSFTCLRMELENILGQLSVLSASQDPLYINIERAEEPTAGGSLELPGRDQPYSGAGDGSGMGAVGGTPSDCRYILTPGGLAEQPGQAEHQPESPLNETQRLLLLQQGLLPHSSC
# [10] = molecular target: T1, Tyrosine-protein kinase receptor TYRO3 (Homo sapiens); settings: at 10 µM
# [11] = molecular target: Ribosomal protein S6 kinase alpha-1 (Homo sapiens) (UniProt Q15418); settings: at 1 µM
# [12] = molecular target: Ribosomal protein S6 kinase alpha-1 (Homo sapiens) (UniProt Q15418); settings: at 10 µM
# [13] = molecular target: Ribosomal protein S6 kinase alpha-3 (Homo sapiens) (UniProt P51812); settings: at 1 µM
# [14] = molecular target: Ribosomal protein S6 kinase alpha-3 (Homo sapiens) (UniProt P51812); settings: at 10 µM
# [15] = molecular target: Ribosomal protein S6 kinase alpha-2 (Homo sapiens) (UniProt Q15349); settings: at 1 µM
# [16] = molecular target: Ribosomal protein S6 kinase alpha-2 (Homo sapiens) (UniProt Q15349); settings: at 10 µM
# [17] = molecular target: Ribosomal protein S6 kinase alpha-6 (Homo sapiens) (UniProt Q9UK32); settings: at 1 µM
# [18] = molecular target: Ribosomal protein S6 kinase alpha-6 (Homo sapiens) (UniProt Q9UK32); settings: at 10 µM
# [19] = molecular target: Mitogen-activated protein kinase 14 (Homo sapiens) (UniProt Q16539); settings: at 1 µM
# [20] = molecular target: Mitogen-activated protein kinase 14 (Homo sapiens) (UniProt Q16539); settings: at 10 µM
# Chain of Proto-oncogene tyrosine-protein kinase ROS (Homo sapiens) (P08922 whole entry): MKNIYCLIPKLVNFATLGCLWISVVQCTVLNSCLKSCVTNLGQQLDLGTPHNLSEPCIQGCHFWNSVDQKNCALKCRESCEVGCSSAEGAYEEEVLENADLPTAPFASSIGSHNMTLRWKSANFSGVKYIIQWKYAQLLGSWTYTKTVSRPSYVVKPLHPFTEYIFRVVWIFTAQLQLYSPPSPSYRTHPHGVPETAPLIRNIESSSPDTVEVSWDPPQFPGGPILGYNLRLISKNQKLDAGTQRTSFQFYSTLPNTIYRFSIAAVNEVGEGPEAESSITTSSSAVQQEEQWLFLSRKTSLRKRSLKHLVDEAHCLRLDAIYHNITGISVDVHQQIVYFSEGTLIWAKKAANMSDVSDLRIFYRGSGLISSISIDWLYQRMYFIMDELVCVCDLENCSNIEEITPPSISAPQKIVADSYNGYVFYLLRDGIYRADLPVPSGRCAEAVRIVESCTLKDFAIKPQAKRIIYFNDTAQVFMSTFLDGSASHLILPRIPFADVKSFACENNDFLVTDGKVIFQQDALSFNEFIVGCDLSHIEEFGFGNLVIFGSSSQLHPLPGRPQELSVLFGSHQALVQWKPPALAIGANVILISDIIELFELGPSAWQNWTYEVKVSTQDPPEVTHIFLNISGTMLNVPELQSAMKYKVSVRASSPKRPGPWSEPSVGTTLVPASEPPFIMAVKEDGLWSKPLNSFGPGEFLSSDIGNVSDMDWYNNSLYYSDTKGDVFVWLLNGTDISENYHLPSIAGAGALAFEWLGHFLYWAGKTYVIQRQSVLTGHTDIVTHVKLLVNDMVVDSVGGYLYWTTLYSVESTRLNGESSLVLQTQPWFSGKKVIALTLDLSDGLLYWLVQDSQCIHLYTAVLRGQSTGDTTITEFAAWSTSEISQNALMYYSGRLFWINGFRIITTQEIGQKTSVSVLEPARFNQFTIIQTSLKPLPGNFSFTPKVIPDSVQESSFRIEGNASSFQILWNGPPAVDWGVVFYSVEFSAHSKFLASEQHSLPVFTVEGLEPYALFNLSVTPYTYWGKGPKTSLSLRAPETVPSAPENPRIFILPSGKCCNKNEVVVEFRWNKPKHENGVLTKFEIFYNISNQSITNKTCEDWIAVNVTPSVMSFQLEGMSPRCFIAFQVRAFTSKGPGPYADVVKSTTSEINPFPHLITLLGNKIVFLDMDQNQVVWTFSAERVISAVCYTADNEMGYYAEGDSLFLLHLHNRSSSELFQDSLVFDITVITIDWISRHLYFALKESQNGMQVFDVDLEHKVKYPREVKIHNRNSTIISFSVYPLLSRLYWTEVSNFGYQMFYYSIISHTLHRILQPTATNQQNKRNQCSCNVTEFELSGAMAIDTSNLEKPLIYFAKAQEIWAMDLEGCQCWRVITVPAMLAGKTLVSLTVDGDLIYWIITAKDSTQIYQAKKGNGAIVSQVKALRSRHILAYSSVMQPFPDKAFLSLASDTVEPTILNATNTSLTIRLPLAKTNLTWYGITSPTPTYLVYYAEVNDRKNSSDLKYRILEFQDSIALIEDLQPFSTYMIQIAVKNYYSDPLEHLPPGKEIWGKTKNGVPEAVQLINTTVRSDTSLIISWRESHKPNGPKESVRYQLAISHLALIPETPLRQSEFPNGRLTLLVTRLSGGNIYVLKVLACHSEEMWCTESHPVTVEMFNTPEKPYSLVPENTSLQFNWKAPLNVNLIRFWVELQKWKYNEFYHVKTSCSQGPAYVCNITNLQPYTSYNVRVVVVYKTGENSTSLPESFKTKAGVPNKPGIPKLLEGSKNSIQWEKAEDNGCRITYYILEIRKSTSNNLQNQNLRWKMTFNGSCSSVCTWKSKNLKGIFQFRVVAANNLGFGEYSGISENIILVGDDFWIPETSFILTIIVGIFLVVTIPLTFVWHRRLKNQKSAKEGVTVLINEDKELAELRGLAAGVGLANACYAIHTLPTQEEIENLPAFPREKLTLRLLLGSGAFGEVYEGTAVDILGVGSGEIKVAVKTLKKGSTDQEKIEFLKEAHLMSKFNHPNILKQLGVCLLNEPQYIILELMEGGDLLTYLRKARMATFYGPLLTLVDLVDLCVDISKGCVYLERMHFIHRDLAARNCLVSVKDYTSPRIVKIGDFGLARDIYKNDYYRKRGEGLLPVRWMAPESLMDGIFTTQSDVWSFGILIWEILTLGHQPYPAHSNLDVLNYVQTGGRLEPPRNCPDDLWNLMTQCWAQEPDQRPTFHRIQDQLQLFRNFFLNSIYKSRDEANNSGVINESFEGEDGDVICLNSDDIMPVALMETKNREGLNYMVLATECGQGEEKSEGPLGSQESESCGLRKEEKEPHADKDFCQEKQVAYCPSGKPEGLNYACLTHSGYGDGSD
# Chain of Mitogen-activated protein kinase 14 (Homo sapiens) (Q16539 whole entry): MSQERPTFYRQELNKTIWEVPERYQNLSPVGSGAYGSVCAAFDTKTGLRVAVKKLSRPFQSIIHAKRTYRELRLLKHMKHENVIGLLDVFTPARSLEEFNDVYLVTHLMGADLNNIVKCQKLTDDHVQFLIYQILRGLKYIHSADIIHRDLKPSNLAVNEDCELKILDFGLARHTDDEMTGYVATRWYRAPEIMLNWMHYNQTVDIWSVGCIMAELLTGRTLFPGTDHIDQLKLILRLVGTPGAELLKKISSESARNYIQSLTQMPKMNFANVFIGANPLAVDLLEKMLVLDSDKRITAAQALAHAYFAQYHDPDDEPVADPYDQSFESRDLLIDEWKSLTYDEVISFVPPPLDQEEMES
# Chain of Ribosomal protein S6 kinase alpha-3 (Homo sapiens) (P51812 whole entry): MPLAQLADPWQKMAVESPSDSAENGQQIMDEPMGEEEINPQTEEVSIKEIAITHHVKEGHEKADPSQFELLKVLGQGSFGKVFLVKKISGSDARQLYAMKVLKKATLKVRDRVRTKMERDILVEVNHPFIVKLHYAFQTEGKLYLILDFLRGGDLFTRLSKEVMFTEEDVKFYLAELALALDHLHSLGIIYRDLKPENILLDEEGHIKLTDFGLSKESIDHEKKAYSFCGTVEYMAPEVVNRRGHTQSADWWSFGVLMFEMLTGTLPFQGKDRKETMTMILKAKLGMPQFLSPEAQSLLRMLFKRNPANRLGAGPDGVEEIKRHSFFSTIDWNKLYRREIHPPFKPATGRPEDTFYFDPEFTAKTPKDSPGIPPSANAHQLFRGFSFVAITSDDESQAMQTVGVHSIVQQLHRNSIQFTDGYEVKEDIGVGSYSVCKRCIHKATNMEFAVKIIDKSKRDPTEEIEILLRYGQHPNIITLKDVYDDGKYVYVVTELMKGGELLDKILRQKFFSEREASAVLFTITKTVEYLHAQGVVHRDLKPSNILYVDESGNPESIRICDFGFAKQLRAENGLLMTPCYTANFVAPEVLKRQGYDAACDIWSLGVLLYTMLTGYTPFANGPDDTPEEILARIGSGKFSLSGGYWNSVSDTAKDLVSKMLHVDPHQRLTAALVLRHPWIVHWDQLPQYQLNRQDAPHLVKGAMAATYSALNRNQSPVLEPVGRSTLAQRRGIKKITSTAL
# Chain of Macrophage-stimulating protein receptor (Homo sapiens) (Q04912 25-304 limits assumed): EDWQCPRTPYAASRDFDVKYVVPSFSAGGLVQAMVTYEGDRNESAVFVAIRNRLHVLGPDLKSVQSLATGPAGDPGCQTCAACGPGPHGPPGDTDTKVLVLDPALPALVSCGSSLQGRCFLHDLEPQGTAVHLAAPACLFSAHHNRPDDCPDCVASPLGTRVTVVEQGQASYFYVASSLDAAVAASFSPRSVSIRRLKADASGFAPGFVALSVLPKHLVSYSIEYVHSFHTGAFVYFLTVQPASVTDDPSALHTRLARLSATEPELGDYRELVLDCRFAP
# Chain of Macrophage-stimulating protein receptor (Homo sapiens) (Q04912 310-1400 limits assumed): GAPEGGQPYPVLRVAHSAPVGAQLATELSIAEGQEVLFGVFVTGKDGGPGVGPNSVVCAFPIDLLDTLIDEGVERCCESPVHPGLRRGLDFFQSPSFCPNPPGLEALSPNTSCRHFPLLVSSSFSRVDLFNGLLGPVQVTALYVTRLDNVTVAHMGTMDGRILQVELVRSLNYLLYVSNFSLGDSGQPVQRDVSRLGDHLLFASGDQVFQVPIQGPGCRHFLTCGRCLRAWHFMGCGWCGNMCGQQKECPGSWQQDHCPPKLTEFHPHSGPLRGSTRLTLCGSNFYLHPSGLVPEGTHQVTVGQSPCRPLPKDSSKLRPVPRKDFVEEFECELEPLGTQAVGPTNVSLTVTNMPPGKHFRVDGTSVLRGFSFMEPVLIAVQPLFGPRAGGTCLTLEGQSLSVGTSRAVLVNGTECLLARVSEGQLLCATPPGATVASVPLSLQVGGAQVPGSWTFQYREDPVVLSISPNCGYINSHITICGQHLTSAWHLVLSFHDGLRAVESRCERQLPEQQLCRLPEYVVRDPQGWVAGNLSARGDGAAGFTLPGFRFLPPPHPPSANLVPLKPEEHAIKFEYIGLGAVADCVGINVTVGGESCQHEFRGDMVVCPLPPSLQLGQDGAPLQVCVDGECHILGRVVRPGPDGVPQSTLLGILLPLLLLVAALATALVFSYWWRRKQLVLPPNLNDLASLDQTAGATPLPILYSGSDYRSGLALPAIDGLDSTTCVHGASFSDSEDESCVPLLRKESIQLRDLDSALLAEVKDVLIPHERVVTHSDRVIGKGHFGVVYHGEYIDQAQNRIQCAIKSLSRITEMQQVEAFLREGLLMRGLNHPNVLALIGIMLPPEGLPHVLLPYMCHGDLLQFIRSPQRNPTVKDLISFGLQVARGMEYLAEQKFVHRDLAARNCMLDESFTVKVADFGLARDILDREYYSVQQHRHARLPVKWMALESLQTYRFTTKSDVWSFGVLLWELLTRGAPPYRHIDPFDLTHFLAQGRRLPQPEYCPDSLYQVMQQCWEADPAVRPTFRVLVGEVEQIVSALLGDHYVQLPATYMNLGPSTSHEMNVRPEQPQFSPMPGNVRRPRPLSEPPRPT
Structure (SMILES),residual activity [1],residual activity [2],residual activity [3],residual activity [4],residual activity [5],residual activity [6],residual activity [7],residual activity [8],residual activity [9],residual activity [10],residual activity [11],residual activity [12],residual activity [13],residual activity [14],residual activity [15],residual activity [16],residual activity [17],residual activity [18],residual activity [19],residual activity [20]
COc1ccc(CNc2nc(N(CCO)CCO)nc3c2ncn3C(C)C)cc1,91%,96%,108%,97%,76%,85%,96%,85%,116%,97%,90%,59%,31%,22%,11%,5%,84%,56%,96%,89%
COc1cc2ncnc(N3CCN(C(=O)Nc4ccc(Oc5ccccc5)cc4)CC3)c2cc1OC,98%,87%,101%,82%,74%,20%,81%,86%,97%,95%,93%,118%,56%,65%,90%,71%,106%,111%,78%,79%
Nc1ccc2ncnc(NCCc3ccc(Oc4ccccc4)cc3)c2c1,110%,94%,76%,55%,82%,70%,107%,100%,113%,100%,58%,41%,49%,45%,89%,65%,66%,77%,90%,91%
CC(=O)O/N=C1\C(=C2\C(=O)Nc3cc(Br)ccc32)Nc2ccccc21,98%,95%,6%,-1%,85%,89%,100%,90%,100%,98%,105%,59%,40%,28%,71%,34%,74%,89%,88%,85%
Cc1nc(-c2ccccc2)c(-c2ccncc2)o1,106%,76%,11%,7%,87%,96%,98%,97%,98%,121%,88%,97%,60%,64%,100%,92%,81%,117%,57%,14%
Cn1cc(/C=C2\C(=O)Nc3ccc(S(N)(=O)=O)cc32)c2ccccc21,37%,13%,1%,1%,94%,82%,98%,109%,67%,53%,9%,6%,9%,1%,4%,0%,21%,10%,94%,96%
COc1ccc(S(=O)(=O)N(CCO)c2ccccc2CN(C)C/C=C/c2ccc(Cl)cc2)cc1,100%,91%,105%,87%,90%,88%,105%,87%,113%,112%,119%,103%,60%,61%,106%,92%,108%,90%,93%,96%
Oc1n[nH]c2nnc(-c3c(-c4ccccc4)nn4ccccc34)cc12,83%,91%,102%,80%,70%,53%,91%,87%,109%,97%,114%,111%,96%,86%,90%,78%,91%,106%,93%,85%
CC(=O)c1ccc(N2CCOCC2)cc1O,92%,87%,99%,109%,91%,77%,94%,98%,86%,106%,–,110%,64%,56%,105%,107%,128%,102%,–,–
C[C@@H](N)[C@H]1CC[C@H](C(=O)Nc2ccncc2)CC1,19%,4%,–,–,–,101%,104%,105%,123%,124%,–,48%,–,–,62%,11%,110%,60%,106%,107%
COc1cccc(-c2cc(=O)c3ccccc3o2)c1N,97%,96%,114%,83%,93%,97%,106%,97%,78%,122%,91%,81%,118%,106%,102%,101%,92%,133%,86%,94%
CC[n+]1c(/C=C/N(C)c2ccccc2)n(-c2ccccc2)c2ccc(-c3nc4ccccc4s3)cc21,103%,93%,96%,100%,97%,57%,105%,102%,99%,72%,114%,84%,94%,64%,117%,97%,102%,87%,111%,73%
c1ccc(-c2n[nH]c3c2oc2ccccc23)cc1,97%,75%,74%,47%,58%,73%,97%,93%,79%,62%,97%,58%,66%,44%,92%,64%,–,–,93%,78%
Cc1cc2ncc(-c3ccccc3)nc2cc1C,100%,94%,96%,104%,92%,79%,101%,100%,–,–,95%,86%,50%,40%,110%,101%,97%,100%,85%,82%

# — ChEMBL document CHEMBL2218924, “A broad activity screen in support of a chemogenomic map for kinase signalling research and drug discovery” (Biochem J, 2013)
